Screens: PubChem, National Center for Advancing Translational Sciences (NCATS)
Shiga inhibitor: Shiga toxin inhibition; inhibition, % at 38.7 µM; AID 2315; Vero cells, Shiga toxin protein synthesis inhibition reporter; 290,000 tested, 9.2% active; in the data active = inhibition mostly above about 28%, no sharp cut-off; inactive = mostly below about 43%
Pf growth 48h: inhibits P. falciparum growth in the first generation, 48 h; P. falciparum luciferase growth in erythrocytes, 48 h; Potency, µM (doses to about 28.7 µM), actives largely listed as inhibitors; 310,000 tested, 5.9% active; AID 504832
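Luciferase-expressing P. falciparum in infected erythrocytes (2% hematocrit, 0.1% parasitemia final) in RPMI 1640/0.5% Albumax were exposed to compound for 48 hours at 37 C, 5% CO2; growth read as luminescence.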
Pf growth 96h: P. falciparum growth inhibition at 96 hour, primary screen for plastid delayed-death inhibitors; P. falciparum luciferase reporter growth, 96 h; Potency, µM (titrated, usually from 28.7 µM), hits mostly inhibitors; 320,000 tested, 6.9% active; AID 504834
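Two parasite generations (96 h, 37 C, 5% CO2) of compound exposure in infected erythrocytes (0.05% parasitemia, 2% hematocrit). Luciferase-reporter P. falciparum; decreased luminescence indicates inhibited growth, aimed at apicoplast-acting delayed death.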
CHX counter: counter-screen hit for Shiga toxin inhibitors, cycloheximide. AID 2314. 300,000 tested, 12% active. max response, %. cell reporter, cycloheximide protein synthesis inhibition counterscreen; in the data active = max response mostly above about 13%, no sharp cut-off; inactive = mostly below about 14%; also: read at 38.3 µM for the half of the compounds with a filed dose
A number is an active result; n = inactive; u = inconclusive; x = not tested or not shown; + = active, no number; [ ] = another dose, or the depositor's remark. Compounds with a hit are over-represented: about 21% of the library has one in this group of screens. Unless noted, calls follow the shape of the dose curve; as a rule, active = well fitted inhibition curve with a large enough effect; inconclusive = small, poorly fitted or top-dose-only effect, or another doubt; inactive = no such curve, though single readings can be large or run the other way.

SMILES | Shiga inhibitor | Pf growth 48h | Pf growth 96h | CHX counter
COc1ccc(C(=O)Nc2ccc(C3CC3(Cl)Cl)cc2)cc1 (stereo not drawn) | n | n | n[1.15 µM] | 21
COc1ccccc1C(=O)Nc1ccc2c(c1)CC1(C(=O)N(C)C(=O)N(C)C1=O)C1CCCN21 (stereo not drawn) | n | u | 2.6µM | n
Cc1ccc2nc(/C(C#N)=C\c3cc(C)n(-c4cccc([N+](=O)[O-])c4)c3C)[nH]c2c1 | n | x | 3.29µM | n
O=C(N1CCC(n2nc(-c3ccccc3)oc2=O)CC1)C1(c2ccc(Cl)cc2)CC1 | n | u | u | n
CN(Cc1ccccc1)C(=O)COc1ccccc1Cl | n | n | n | n
O=C(N/N=C/c1ccccc1Cl)c1ccc(F)cc1 | 72 | n | n | 56
Cc1c(NC(=O)c2ccc(-c3ccc([N+](=O)[O-])cc3Cl)o2)c(=O)n(-c2ccccc2)n1C | n | n | 9.3µM | n
O=C(Nc1ccc(S(=O)(=O)N2CCOCC2)cc1)c1ccc(Cl)cc1Cl | n | n | u | n
COC(=O)CCCC(=O)NC(C)c1cnn(-c2ccccc2C)c1C (stereo not drawn) | n | n | 13µM | n
O=C(N/N=C/c1cccnc1)c1cccc(Cl)c1 | 33 | n | n | 28
CCS(=O)(=O)N1CCC(c2nc3ccccc3[nH]2)CC1 | n | n | n | n
O=C(Cc1cccs1)N/N=C/C=C/c1ccco1 | + | n | u | 25.9
CCC(=O)c1ccc(OCC(=O)Nc2cccc(S(=O)(=O)N(C)c3ccccc3)c2)cc1 | x | u | n | x
CCNN | n | x | x | n
COc1ccccc1/C=C(/C(=O)OCC(=O)NCc1ccccc1)c1ccccc1 | n | n | n | n
N/C(CN1CCSCC1)=N\OCc1c(F)cccc1Cl | 49 | n | n | n
N#Cc1c(NC(=O)CSc2ncn[nH]2)sc2c1CCCC2 | n | x | x | n
CC1CCCN(CCCNC(=O)c2ccc(NC(=O)C3=CSCCO3)cc2)C1 (stereo not drawn) | n | n | u | n
CCOC(=O)c1cccc(NC(=O)/C=C/c2ccc3c(c2)OCO3)c1 | 45 | n | u | 31
CCCCN(C)CCC(=O)Nc1ccc(F)c(F)c1 | n | n | n | n
O=C(NCCc1ccccc1)c1n[nH]c2ccccc12 | 145 | n | n | 51
Cc1cc2c(cc1C)CSC(c1ccc3ccccc3c1O)SC2 | n | 9.3µM | u | n
CNC(=S)Nc1cccc(C(=O)O)c1 | n | n | n[5.75 µM] | n
Cc1sc2ncnc(Sc3nnnn3-c3ccc(Cl)cc3)c2c1C | n | 8.28µM | u | n
O=C(CNC(=O)c1ccccn1)N=Nc1c(O)[nH]c2ccccc12 | 47.1 | u | n | n
SMILES | Shiga inhibitor | Pf growth 48h | Pf growth 96h | CHX counter
CS(=O)(=O)N1CCN(C(=O)NC2CCCCC2)CC1 | n | n | u | n
CCN(CC)CCOc1ccc(-c2nc3cc(Cl)ccc3s2)cc1 | x | n | u | x
Cc1ccc(CNC(=O)C23CN(Cc4ccccc4)CC2C(c2cccc([N+](=O)[O-])c2)=NO3)cc1 (stereo not drawn) | n | 10µM | u | n
O=C(CNC(=O)c1cccc(F)c1)OCC(=O)N1CCCCC1 | 51.1 | n | n | 34.9
CCOc1ccc(N(CC(=O)NCc2ccco2)S(=O)(=O)c2ccc(OC)c(OC)c2)cc1 | n | 12µM | n | n
COc1ccc(Nc2nc(NCCN3CCOCC3)nc(Nc3ccc(OC)cc3)n2)cc1 | n | n[0.00184 µM] | n | n
O=C(CNC(=O)c1ccc([N+](=O)[O-])cc1)c1ccccc1 | 94.8 | n | n | 45.9
CN(CC(=O)Nc1ccc(Cl)c(C(F)(F)F)c1)C(=O)CCNC(=O)c1ccco1 | x | 10µM | n | x
CCCNC(=O)CN1CCC(c2nc3ccccc3[nH]2)CC1 | n | n | n | n
COc1cc(C(=O)Nc2nnc(C)s2)c([N+](=O)[O-])cc1OC | n | n | n | n
Cn1c(CN2CCCCC2)nc2cc(NS(=O)(=O)c3ccc(Cl)cc3)ccc21 | n | n | n | n
COc1cc(C(=O)NCC(=O)N/N=C/c2cccnc2)cc(OC)c1OC | n | n | n | n
Cc1ccc(CNC(=O)CS(=O)(=O)c2ccccc2)cc1 | n | n | n | 26
COc1ccc(C(=O)Nc2ccnn2C2CCN(C(=O)C3CCOC3)CC2)cc1 (stereo not drawn) | 53 | n | n | 25
O=C(CN1C(=O)C2CCCCC2C1=O)OCC(=O)c1ccc(Cl)s1 (stereo not drawn) | n | n | n | n
Cc1ccc(N/C=C2\CCCCC2=O)nc1 | 107 | n | u | 58
NNC(=O)c1cccc(COc2cccc(Br)c2)c1 | 73.7 | n | n | 31.7
Cc1ccc(C)c(OC(=O)c2cccc(S(=O)(=O)N3CCN(C)CC3)c2)c1 | n | u | u | n
Cc1ccc(C)c(CSc2nnc(-c3cccnc3)o2)c1 | n | u | 13µM | n
COc1ccc(OC)c(-n2c(SCC(N)=O)nnc2-c2c[nH]c3ccccc23)c1 | n | x | 5.2µM | n
O=C(NC(=S)Nc1ccc(CN2CCOCC2)cc1)c1ccc2c(c1)OCCO2 | 88 | n | n | 31
COc1ccc(S(=O)(=O)N(C)C)cc1NC(=O)CSC(C)C(=O)Nc1cc(C)on1 (stereo not drawn) | x | n | u | x
Cc1ccc2nc(-c3sc4nc(C)cc(C)c4c3N)[nH]c2c1 | 43 | n | n | 26
Cc1cc(NC(=O)CSc2ccccn2)cc(NC(=O)CSc2ccccn2)c1 | n | n | n | n
O=C(O)CCc1ccc(-c2ccccc2)n1-c1cccc(C(=O)O)c1 | 173.6 | n | n | 131.1
SMILES | Shiga inhibitor | Pf growth 48h | Pf growth 96h | CHX counter
Cc1ccc(NC(=O)c2oc3ccccc3c2NC(=O)C2CCCO2)cc1C (stereo not drawn) | 100 | u | u | 42
O=C(CSC1=NCCS1)Nc1ccc2ccccc2c1 | 116.8 | n | n | 35.8
CCC(=O)N1CCN(c2ccc(Cl)cc2NC(=O)c2ccc([N+](=O)[O-])o2)CC1 | n | u | 10µM | n
O=C(CSc1nnc(-c2ccccc2)o1)N1CCCC1 | n | n | u | 15.3
O=C(Nc1ccc(Cl)cc1)Nc1ccccc1C(=O)NCc1ccco1 | 58 | x | x | 56
COc1ccc(C(=O)Nc2ccccc2C(=O)O)cc1NC(=O)C(c1ccccc1)c1ccccc1 | n | n | u | n
Cc1c(OCC(=O)NCC2CCC(C(=O)NCCCO)CC2)ccc2c(-c3ccccc3)cc(=O)oc12 (stereo not drawn) | n | u | u | n
N#C/C(=C\c1ccc([N+](=O)[O-])o1)c1nc2ccccc2[nH]1 | n | n | n | 17.3
CCCCc1ccc(NC(=O)OC)cc1 | 46 | n | n | n
CCN(Cc1ccncc1)C(=O)c1cc(COc2ccc(F)cc2F)on1 | n | n | u | n
COc1ccc(NC(=O)CCC2CCCC2)cc1OC | 67 | n | n | 19
Cc1cccc(NC(=O)CNCC(=O)Nc2cccc(C)c2C)c1C | n | n | n | n
